Most compounds without a hit are left out; they make up all but 1.6% or so of the library.
KCNQ2 pot: enhances the rat KCNQ2 potassium channel | CHO-K1 KCNQ2, FluxOR thallium flux fluorescence; hits give high values | B-score at 10 µM | 310,000 tested, 0.54% active;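 active = fluorescence ratio B-score at least 3 SD of library B-scores, with initial fluorescence B-score within 3 of them, cut at about 5.3 in these data; same plate scores as AID 2156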;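 note: B-score of peak minus minimum over baseline fluorescence ratio after K+ and Tl+ stimulus; positive B-score means potentiation of KCNQ2 with more thallium influx and brighter signal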
Target sequence (O88943 whole entry, looked up): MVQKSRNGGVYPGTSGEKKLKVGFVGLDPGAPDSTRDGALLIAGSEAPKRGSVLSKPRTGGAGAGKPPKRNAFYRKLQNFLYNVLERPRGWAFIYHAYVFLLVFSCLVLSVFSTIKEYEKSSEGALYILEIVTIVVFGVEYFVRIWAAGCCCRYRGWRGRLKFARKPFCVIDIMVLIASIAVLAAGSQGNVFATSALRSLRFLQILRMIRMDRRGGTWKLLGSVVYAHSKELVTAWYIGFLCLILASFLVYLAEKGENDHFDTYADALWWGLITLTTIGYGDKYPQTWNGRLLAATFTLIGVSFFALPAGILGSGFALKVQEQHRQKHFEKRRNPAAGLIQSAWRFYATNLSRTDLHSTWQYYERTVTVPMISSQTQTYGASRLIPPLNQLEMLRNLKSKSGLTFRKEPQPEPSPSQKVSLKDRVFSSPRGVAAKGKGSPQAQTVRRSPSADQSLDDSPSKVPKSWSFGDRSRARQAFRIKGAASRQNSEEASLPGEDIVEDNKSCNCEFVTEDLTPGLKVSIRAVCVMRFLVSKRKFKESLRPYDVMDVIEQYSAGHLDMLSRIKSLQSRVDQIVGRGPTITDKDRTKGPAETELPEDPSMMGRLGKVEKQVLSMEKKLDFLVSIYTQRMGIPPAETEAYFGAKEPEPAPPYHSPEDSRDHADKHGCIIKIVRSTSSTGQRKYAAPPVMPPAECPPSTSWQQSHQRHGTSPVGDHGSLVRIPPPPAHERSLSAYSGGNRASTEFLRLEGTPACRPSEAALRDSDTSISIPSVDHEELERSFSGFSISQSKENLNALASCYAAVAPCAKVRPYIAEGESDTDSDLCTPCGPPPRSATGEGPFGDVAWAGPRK
KCNQ2 block: KCNQ2 (rat) channel inhibition | O88943 | CHO-K1 KCNQ2, FluxOR thallium flux, 20 min; hits give low values | B-score at 10 µM | 310,000 tested, 1.1% active | AID 2156;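 active = fluorescence ratio B-score at most minus 3 library SDs, with starting brightness B-score within 2 library SDs, cut at about -5.5 in these data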
* = called active by the depositor; i = inactive; / = no result shown.

SMILES | KCNQ2 pot | KCNQ2 block
O=C1CC(=C(c2ccccc2)c2ccccc2)C(=O)N1CCN1CCN(c2cccc(Cl)c2)CC1 | -5.6 | -5.6*
Clc1ccc(Cc2nnc(-c3ccccc3Br)o2)cc1 | -5.9 | -5.9*
COc1ccc(N2CCN(c3oc(Cc4cccc5ccccc45)nc3C#N)CC2)cc1 | -7 | -7*
Cc1cc(C)n(C(C[N+](=O)[O-])c2ccc(Cl)cc2)n1 (centres undefined) | -10 | -10*
O=C(COC(=O)C1C2CC3OC(=O)C1C3C2)Nc1cccc(Cl)c1 (centres undefined) | / | i
Cc1ccc(C(=O)OCC(=O)c2c[nH]c3ccccc23)cc1 | 0.98 | i
Clc1cccc(Cl)c1Cn1cnc2c(NCc3ccco3)ncnc21 | 0.45 | i
COc1ccc(Oc2ccc(C(F)(F)F)cc2NC(=O)c2ccc(F)cc2)cc1 | / | i
Cc1cccc(NC(=O)c2cc(-c3ccc(C)s3)nc3ccccc23)n1 | -7.5 | -7.5*
C/C(Cl)=C\Cn1c(O)c(N=NC(N)=S)c2cc(Br)ccc21 | 9.2* | i
C=C1SC(=Nc2c(C)cccc2Cl)N(C(=O)c2sc3ccccc3c2Cl)C12CCCCC2 | / | i
O=C(NCCCN1CCOCC1)c1cc(-c2ccc(Br)cc2)nc2ccccc12 | -6.8 | -6.8*
COc1cccc(OCc2ccc(C(=O)NCC3CCCO3)cc2)c1 (centres undefined) | / | i
Cc1ccccc1C(=O)NNC(=O)C1CC(=O)N(Cc2ccccc2)C1 (centres undefined) | / | i
Cc1cc(C(=O)N2CCN(c3ncccn3)CC2)nn1C | / | i
COc1ccc(C(=O)N2CCn3c2nc2ccccc23)cc1 | / | i
COCc1nnc(NC(=O)c2ccccc2Oc2ccccc2)s1 | -6.1 | -6.1*
CC1CCCN(c2ccc(C(=O)NCc3ccc4c(c3)OCO4)cc2[N+](=O)[O-])C1 (centres undefined) | 8.3* | i
COc1ccccc1-n1c(SC)nc2c(sc(=S)n2-c2ccccc2)c1=O | 1 | i
COc1ccc(C(=O)Nc2ccccc2N2CCOCC2)cc1Br | -6.3 | -6.3*
CCCCCCCCCOC(=O)C(CC(=O)O)N1CCOCC1 (centres undefined) | / | i
Cc1ccc(Nc2nc(CSc3nnnn3-c3ccccc3)cs2)cc1 | / | i
COc1ccc(/C(N)=N/OC(=O)CSc2ccccc2)cc1OC | -6 | -6*
O=C(CN(Cc1ccccc1)C(=O)CCC(=O)Nc1nccs1)NCc1ccccc1 | / | i
C=CCn1c(Cc2ccccc2)nc2c(cnn2-c2ccccc2)c1=O | / | i
SMILES | KCNQ2 pot | KCNQ2 block
COc1ccc([N+](=O)[O-])cc1NC(=O)CSCc1ccc(Br)cc1 | 5.5* | i
Cc1c(NC(=S)NC(=O)c2sc3ccccc3c2Cl)cccc1C(=O)O | 0.24 | i
Cc1cccc(CN2[C@@H](CC(C)C)COCCS2(=O)=O)c1 | 1.4 | i
CN1c2ccccc2C(C)(C)C12C=Nc1c(cc(N3CCOCC3)c3ccccc13)O2 (centres undefined) | / | i
Cc1cc(C)c(OCC(=O)Nc2ccccc2N2CCCCC2)c(C)c1 | -5.6 | -5.6*
C=CCc1cc(Cl)ccc1OCCCNC(C)C | 0.39 | i
C=C(C)CSC1=C(C#N)C(c2ccccc2)CC(=O)N1 (centres undefined) | / | i
Cc1noc(C)c1COC(=O)c1ccc(S(=O)(=O)N2CCCCC2)cc1 | / | i
COc1ccc(CNc2ncc(-c3ccc(F)cc3)n2C)c2ccccc12 | -6.2 | -6.2*
O=C(CN(Cc1ccco1)S(=O)(=O)c1cccs1)Nc1ccccc1C(F)(F)F | -7 | -7*
CC(=O)Nc1ccc(NC(=O)C2CCCN2C(=O)Nc2ccc(F)c([N+](=O)[O-])c2)cc1 (centres undefined) | / | i
CC1CCCC(NC(=O)C2N(CCCN3CCCC3)C(=O)C3C(C(=O)Nc4ccc(Cl)cc4)C4C=CC32O4)C1C (centres undefined) | / | i
Cc1oc2c(cc(NS(=O)(=O)c3ccc(C(C)C)cc3)c3ccccc32)c1C(=O)O | -5.8 | -5.8*
N#C/C(=C\c1c(N2CCCCC2)nc2ccccn2c1=O)S(=O)(=O)c1ccccc1 | 0.42 | i
CC(NC(=O)[C@H](Cc1c[nH]c2ccccc12)NC(=O)[C@@H]1Cc2ccccc2CN1)c1ccccc1 (some centres undefined) | -5.9 | -5.9*
Cc1ccc([N+](=O)[O-])cc1NC(=O)CN(C(=O)c1ccccc1Cl)C1CCCCC1 | / | i
Cc1nc(Nc2cccc(O)c2)c2c3c(sc2n1)CCC3 | / | i
O=c1cc(CSc2nc3ccccc3c(=O)[nH]2)c2ccc(O)cc2o1 | / | i
CC(C)(C)n1nnnc1C(c1cccnc1)N1CCN(c2cccc(C(F)(F)F)c2)CC1 (centres undefined) | 1.6 | i
CCOC(=O)c1cc2c(s1)-c1c(C)cccc1OC2 | / | i
Cc1nnnn1/C(=C\c1ccccc1)C(=O)OCC(=O)NC(C)(C)C | / | i
CC1(c2nnc(-c3ccc(F)cc3)o2)CC(c2ccc([N+](=O)[O-])cc2)=NO1 (centres undefined) | 0.62 | i
CCOC(=O)c1cccc(-n2c(C)cc(C=O)c2C)c1 | 2.6 | i
O=C(NCc1ccccc1)C(c1ccccc1)N(Cc1ccc2c(c1)OCO2)C(=O)Cc1cccs1 (centres undefined) | -7 | -7*
O=[N+]([O-])c1cc(C(F)(F)F)ccc1Sc1ccc2ccccc2n1 | / | i
SMILES | KCNQ2 pot | KCNQ2 block
CC12CCC(=O)N1C(C(=O)Nc1ccc(Cl)c(S(=O)(=O)N3CCCCC3)c1)CS2 (centres undefined) | -6.1 | -6.1*
COc1cccc(-c2nc(C(=O)NCC3CCCO3)cc3c2[nH]c2ccccc23)c1 (centres undefined) | -5.7 | -5.7*
CC(=O)Nc1ccc(S(=O)(=O)N2CCN(S(=O)(=O)c3ccc(F)c(F)c3F)CC2)cc1 | / | i
O=C(Nc1ccnn1C1CCN(Cc2ccn[nH]2)CC1)c1ccccc1 | 1.5 | i
COC(=O)c1ccccc1NC(=O)c1ccc(COc2ccc(C)c(C)c2)o1 | -6.6 | -6.6*
CN(C(=O)COC(=O)CCc1c[nH]c2ccccc12)C(c1ccccc1)c1ccccc1 | -5.9 | -5.9*
O=C(CSCc1ccc(F)cc1)NCc1ccc2c(c1)OCO2 | / | i
CCc1nc2ccccc2c(C(=O)OCC(=O)NCc2ccc3c(c2)OCO3)c1C | -5.8 | -5.8*
O=[N+]([O-])c1cc(Cl)ccc1N1CCCCC1 | 0.75 | i
CCOC(=O)[C@H](CCc1ccccc1)N[C@@H](C)C(=O)N1[C@H](C(=O)O)C[C@@H]2CCC[C@@H]21 | 0.19 | i
CCc1ccc(NC(=O)C2CCCCC2C(=O)O)cc1 (centres undefined) | 0.17 | i
O=C(CC(C(=O)O)c1ccc(Cl)cc1Cl)c1ccc(Cl)cc1 (centres undefined) | / | i
O=C(CN1C(=O)COc2ccc(S(=O)(=O)N3CCCC3)cc21)NC1CCCCCCC1 | 11* | i
COC(=O)C(=C/C=C/N1CCOCC1)C(=O)OC | 0.4 | i
CC(=O)CCSc1ncnc2sc(-c3ccccc3)cc12 | / | i
O=C(Nc1cccc(S(=O)(=O)N2CCCCC2)c1)c1ccc([N+](=O)[O-])o1 | 8.5* | i
Cc1ccc(NC(=O)C(c2ccccc2)C2CCCC2)cc1 (centres undefined) | / | i
COCCN1C(=O)C(=O)/C(=C(/O)c2ccc(S(=O)(=O)N3CCOCC3)cc2)C1c1cccc(OC)c1 (centres undefined) | 0.56 | i
CCCc1cc(=O)oc2cc(OCC(=O)Nc3ccc(S(N)(=O)=O)cc3)ccc12 | / | i
O=C(CSc1nnc(-c2ccncc2)o1)N1CCCC1 | 0.32 | i
Cc1ccc2c(c1)CCCN2C(=O)CSc1ccccc1 | / | i
CC(C)N(C(=O)COc1ccc(Br)cc1Cl)C(C)C | -5.7 | -5.7*

Bioassay records deposited in PubChem BioAssay by Johns Hopkins Ion Channel Center.
